Whole data set: some 33,000 sequences, median “e-score” near -0.037, cut for the highest 2% near 0.34. Many of the other results were omitted from the sample, so the highest values are more common in it than they were.
These sequences were tested against T1, GST-Rok (full length) (Bacillus subtilis subsp. subtilis str. …, UniProt O34857 1-191) (assay: protein binding microarray; Rok is a gene silencer of Bacillus subtilis; high values mean tight binding). Details: protein: recombinant; tags: GST (pTH5325, pDEST15-Magic modified); dsDNA, one strand shown.
T1 sequence: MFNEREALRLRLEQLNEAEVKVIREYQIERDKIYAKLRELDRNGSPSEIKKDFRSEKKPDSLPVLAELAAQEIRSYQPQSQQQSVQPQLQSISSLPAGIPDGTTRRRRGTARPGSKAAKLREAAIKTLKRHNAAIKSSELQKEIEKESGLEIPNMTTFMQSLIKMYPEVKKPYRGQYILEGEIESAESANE
In short: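 Each has a 25-mer constant primer and a 35-mer variable part from a de Bruijn sequence of order 10, covering every non-palindromic 8-mer at least 32 times (palindromic 16). Preference for each 8-mer is given as a rank-based, unitless enrichment score (E-score). Its range runs from 0.5 (most favored) to −0.5 (most disfavored).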

Sequence | binding signal
GTAACTCA | 0.22 E-score
CACTAGTA | 0.205 E-score
ACCCGCAG | -0.2 E-score
CCTCACAG | -0.0675 E-score
GCAATACA | 0.115 E-score
GAATCTAC | 0.425 E-score
AGCGGTTA | -0.138 E-score
AAGTACTC | 0.165 E-score
ATATTATA | 0.425 E-score
GCGGTAGC | 0.0476 E-score
CGTAGCTA | 0.365 E-score
CAGTAACG | 0.112 E-score
CACTACTA | 0.354 E-score
CTACATGC | 0.308 E-score
TCTAGTAA | 0.351 E-score
ATAGTCTC | 0.0365 E-score
GCCGCTCA | -0.181 E-score
AATATACG | 0.268 E-score
ACAGTACG | 0.142 E-score
ATTGGCTC | -0.0706 E-score
AAGTCGCC | -0.0852 E-score
AACTAAAT | 0.362 E-score
GAAGTTGC | 0.0518 E-score
TACTTATA | 0.321 E-score
CTATTTAC | 0.342 E-score

Sequence | binding signal
AGACGCAA | -0.089 E-score
AACTAGAC | 0.103 E-score
TAGGTTCA | 0.128 E-score
GTCCGCAA | -0.0703 E-score
GCTAGTAA | 0.294 E-score
AGTGTTAG | 0.118 E-score
CAGTCCAA | -0.0763 E-score
CGTAGGTA | 0.347 E-score
ATTAGCAA | 0.0548 E-score
CTAAGGCC | -0.158 E-score
ATTTTCTG | -0.139 E-score
CGATATCG | 0.243 E-score
AGTTCTAT | 0.213 E-score
TACCTATA | 0.37 E-score
CTTGCGGC | -0.19 E-score
TAACTAGA | 0.224 E-score
CTAGGAAG | -0.0907 E-score
ATTTTATA | 0.41 E-score
ACTGCCAC | -0.0928 E-score
AACTACGG | 0.204 E-score
CGTCACAA | -0.0647 E-score
AGTGATTG | -0.118 E-score
CTACCATC | 0.396 E-score
GATGTACA | 0.282 E-score
ATGTGCTA | 0.222 E-score

Sequence | binding signal
CGTATATA | 0.28 E-score
ATACCGAC | 0.0836 E-score
GCATTCCA | -0.149 E-score
ACAGCGAT | -0.0187 E-score
CTAGTGTC | 0.0749 E-score
ATAATTCC | 0.213 E-score
GCTTTTTA | 0.157 E-score
CATTGAAA | -0.0384 E-score
GACGTAGC | 0.0184 E-score
CTGCGCTA | -0.143 E-score
AAAAGCGC | -0.0281 E-score
GATATTAA | 0.365 E-score
TCTATTCA | 0.0926 E-score
TAAATTCA | 0.217 E-score
ATTGTTTA | -0.087 E-score
AATTTACT | 0.384 E-score
AGGGAATC | 0.0103 E-score
AGAAAATA | 0.328 E-score
ATTTGGGA | -0.131 E-score
CAAAACTG | -0.0906 E-score
CGCTATTA | 0.211 E-score
GACGATGA | -0.103 E-score
CGACGAGA | -0.0756 E-score
AATTTGGT | 0.177 E-score
AATTCCGT | -0.114 E-score

Sequence | binding signal
GTATAAAA | 0.343 E-score
ATCTACTC | 0.251 E-score
GGTAGGTA | 0.304 E-score
CTAATCTA | 0.362 E-score
ATTCTATC | 0.348 E-score
AATTTACC | 0.296 E-score
AAACTATT | 0.458 E-score
GCCCGTAA | -0.148 E-score
AGATACTA | 0.348 E-score
AGCTACTA | 0.291 E-score
GCAGCTTA | -0.093 E-score
AGTAATAC | 0.26 E-score
GGTAGGAC | 0.0568 E-score
GTCATAAA | 0.154 E-score
ATTTATTG | 0.348 E-score
AGGAAGTA | 0.0966 E-score
GGATTCAC | -0.0831 E-score
GGAAATAC | 0.101 E-score
AATTCTAC | 0.435 E-score
TATAGATA | 0.384 E-score
CAGTAGTC | -0.166 E-score
CATTCTAC | 0.407 E-score
AGCGGTAC | -0.166 E-score
AACCCAGG | -0.0972 E-score
ATATTGTG | 0.172 E-score

Sequence | binding signal
AGTGACAT | 0.101 E-score
AATAGCTG | 0.206 E-score
CCCATGTA | 0.12 E-score
AGTTCCAT | 0.0525 E-score
TCACGTGA | -0.0446 E-score
CAATGATG | 0.161 E-score
CTAGATAC | 0.22 E-score
GAAGTCCC | -0.124 E-score
CATAAATA | 0.195 E-score
AGTAGCTG | 0.204 E-score
CGGACTTC | -0.0622 E-score
ATTTTAAA | 0.126 E-score
GAAGTAGC | 0.182 E-score
CAGTTTCA | -0.0996 E-score
ACTGTAGA | 0.373 E-score
CAATATAC | 0.34 E-score
ACATCGGA | 0.06 E-score
CAGTATAA | 0.312 E-score
AACCTAAA | 0.102 E-score
CATCTATC | 0.289 E-score
AAGCGACT | 0.0908 E-score
GAAACGGC | -0.103 E-score
CGGTAGGA | 0.281 E-score
GATCAATA | 0.157 E-score
ATGATAGA | 0.342 E-score

Sequence | binding signal
ATAATGTA | 0.4 E-score
AGGATTTA | 0.0716 E-score
AAATTACC | 0.347 E-score
CTAGTAGC | 0.251 E-score
AGTATTTA | 0.344 E-score
AGGACTAC | -0.0384 E-score
AGGTAGAC | 0.191 E-score
AGCAGAGA | -0.129 E-score
ATATACAG | 0.282 E-score
AGACTACC | 0.249 E-score
AACTACCC | 0.292 E-score
CAGAATAG | 0.106 E-score
TACCGGTA | 0.37 E-score
AATAATGG | 0.103 E-score
GGAGCAAC | -0.104 E-score
ACTATTAG | 0.244 E-score
GAATTACC | 0.216 E-score
GAGTAGTA | 0.311 E-score
ATATATCC | 0.18 E-score
CTAATTAG | 0.375 E-score
CTAAATAA | 0.251 E-score
GCAGAAAC | -0.0153 E-score
AAACTAGT | 0.459 E-score
GAACTTCA | 0.0379 E-score
CACTACGA | 0.174 E-score

Sequence | binding signal
CGTCTAAA | -0.027 E-score
CGCGCTGA | 0.105 E-score
TGTTAACA | 0.207 E-score
AGCGAGCA | -0.18 E-score
GGAATGTA | 0.103 E-score
CGAACGTA | 0.0863 E-score
ATTTCTAA | 0.303 E-score
AGGCGTGC | -0.13 E-score
AGAGTGGA | -0.109 E-score
GATAACTA | 0.222 E-score
ATGTACAT | 0.409 E-score
AACCATGC | -0.0502 E-score
TCTACTCA | 0.206 E-score
AGTATATG | 0.264 E-score
CCTAGATA | 0.101 E-score
AGATAGAG | 0.026 E-score
ATGGCTTG | -0.172 E-score
ATATAGTG | 0.274 E-score
AATCTATG | 0.174 E-score
ATACTACG | 0.339 E-score
CGAGTTAG | 0.0866 E-score
CCTGGCGA | -0.199 E-score
